Numbering of substitutions follows the chain as printed. The full ranking holds about 24,000 sequences; the median of “enrichment r” is about 0.99, and the highest 2% start at about 3.7. The list comes from a sample in which the highest values are over-represented; it also holds similar and randomly drawn sequences.
T1: UNK ZnF1-3 (human, UniProt Q9C0B0 31-174)
T1 sequence: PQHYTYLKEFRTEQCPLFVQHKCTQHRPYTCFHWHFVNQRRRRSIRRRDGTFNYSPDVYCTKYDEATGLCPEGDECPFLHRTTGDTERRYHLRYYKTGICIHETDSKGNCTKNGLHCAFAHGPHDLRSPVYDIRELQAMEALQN

B1: chr2:131139019:131139020:-_ENSMUSG00000048911_ENSMUST00000059372|mus_mus|FALSE|FALSE (ssRNA)
RNA: GGGAGUUCUACAGUCCGACGAUCGAUAUAGAUGUUGAGAGGCAGAUUCUGGAAUCCAAUAUUAGGCAUCCUGAAGUUAUAAUGUGGGAAAUCUGAGCUCAUGGAUGAACCGGGCGACGGGCAGCGGGCGUGCGGGCGGCGGCGCAACAGAGGAUUGAGCAUCA
B2: chr11:77336104:77336105:-_ENSG00000074201_ENST00000525064|hu_mus|hu_hu_hu_mus_False|98_108 (ssRNA)
RNA: GGGAGUUCUACAGUCCGACGAUCCUCGCACAUUGCAGUGAACAUUGCCUCCAAUGCUGACUUAUCACUGGGCACAAAUCGAAAUUCAGAAAUGGGUUCAACAUCAUCAUUGUCUUCCUCAUCUUCAUCAGAGAGAGGUUCUUUCAACAGAGGAUUGAGCAUCA
B3: 49074419_49074539_462_3pUTR_ENSMUSG00000020346_ENSMUST00000109194|mouse|control|control (ssRNA)
RNA: GGGAGUUCUACAGUCCGACGAUCCACAGGCAAUGACCAGGAUGGGGAUCUGCACUGGUGAGGGGGUCACAGGCACACGGGGCCAGGCUGGAGGGGCCACAGUGGGAACUCUCCACCUCUGCCUCCACAAAGCAUAAUGCUCCUCAACAGAGGAUUGAGCAUCA
B4: chr8:92086081:92086082:+_ENSG00000155100_ENST00000285420|hu_mus|motif|central (ssRNA)
RNA: GGGAGUUCUACAGUCCGACGAUCAAUCCGAGGUGGUUGAUUCUCAAGUACCAAGUUUGAAAUGUUAACAGCAACAGAAUCGGUCUUACUGUCCUUGAAAGUCAAUUGCUUCAAUUGCUCCAGUUCUUCCCUGUGUUUUUGCUCCAACAGAGGAUUGAGCAUCA
B5: chr3:10015032:10015033:+_ENSMUSG00000027533_ENSMUST00000029046|mus_mus|mus_mus_mus_hu_True|38_48 (ssRNA)
RNA: GGGAGUUCUACAGUCCGACGAUCGUUUUUACCAUCACAAGUGAUGAUACAAUCUGGCUUGGCCAUUGCGCCCAUUUUUCGCAAAGCCAGUCCUACUCCUAGCUCUUUCAUGUAUUCAUCAAAGCCUUUGCUGUCCACCAGGCGCAACAGAGGAUUGAGCAUCA
B6: chr2:48026839:48026840:+_ENSG00000116062_ENST00000540021|hu_hu|hu_hu_hu_mus_False|18_48 (ssRNA)
RNA: GGGAGUUCUACAGUCCGACGAUCAUAGUGAGCCACUAGCGUCCUAAAUCUGGAACAGUGGCGGUCAUCCGAAAACUGGCCGAUGAAAAACUUUCCCAGUGAAGUGUCCACAAAGCACACACCAUAUACACGAGUGUGACCAGACAACAGAGGAUUGAGCAUCA
B7: chr11:46405157:46405158:+_ENSG00000110492_ENST00000395566|hu_hu|hu_hu_hu_mus_False|8_108 (ssRNA)
RNA: GGGAGUUCUACAGUCCGACGAUCCCCUUAGGGGUGGGGGCACUUGGUGUGGGCGUGAGAGGACAGGCGUGAUUGACAGAGCUGACAGGAAGACAAAAGGCACUGGUGGGUUAUAUCUUGGGCCUGUGAGAGGGAGGGGCUCCGCAACAGAGGAUUGAGCAUCA
B8: chr11:46405157:46405158:+_ENSG00000110492_ENST00000395566|hu_hu|hu_hu_hu_mus_False|98_108 (ssRNA)
RNA: GGGAGUUCUACAGUCCGACGAUCCCCUUAGGGGUGGGGCUGGGGAGUGUGGGCGUGAGAGGACAGGCGUGAUUGACAGAGCUGACAGGAAGACAAAAGGCACUGGUGGGUUAUAUCUUGGGCCUGUGGGAGAGGAGGGCUCCGCAACAGAGGAUUGAGCAUCA
B9: chr11:46405157:46405158:+_ENSG00000110492_ENST00000395566|hu_hu|hu_hu_hu_mus_False|1_18 (ssRNA)
RNA: GGGAGUUCUACAGUCCGACGAUCCCCUCCCCACUUUGGGCACUUGGUGUGGGCGUGAGAGGACAGGCGUGAUUGACAGAGCUGACAGGAAGACAAAAGGCACUGGUGGGUUAUAUCUCGGGCCUGGGGGAGAGGAGGCGUGGGCAACAGAGGAUUGAGCAUCA
B10: chr11:46405157:46405158:+_ENSG00000110492_ENST00000395566|hu_hu|hu_hu_hu_mus_False|18_28 (ssRNA)
RNA: B9 RNA with U111C, U113C, C138G, G139C, G141C, G142C
B11: chr11:46405157:46405158:+_ENSG00000110492_ENST00000395566|hu_hu|hu_hu_hu_mus_False|18_108 (ssRNA)
RNA: B7 RNA with U118C, U126G, A128G, G132A, A134G, G135A
B12: chr11:46405157:46405158:+_ENSG00000110492_ENST00000395566|hu_hu|hu_hu_hu_mus_False|58_108 (ssRNA)
RNA: B7 RNA with G78A, G83A, A86G, A128G, G132A, A134G, G135A
B13: chr6:83878822:83878823:+_ENSMUSG00000030016_ENSMUST00000032088|mus_hu|FALSE|FALSE (ssRNA)
RNA: GGGAGUUCUACAGUCCGACGAUCCUCCUCGAGGAUUAAACCUGGGUCUCGACAUGGCUAUUUUCAAGAAAGCCUGAUUUAAUAAAGUAUAAGGUGGUGUUGAACCAUGUGAGGCAACGGCAUUCAGCUGCUGAAGCGCCAACUCAACAGAGGAUUGAGCAUCA
B14: chr12:67691335:67691336:+_ENSG00000111530_ENST00000540319|hu_mus|motif|central (ssRNA)
RNA: GGGAGUUCUACAGUCCGACGAUCCAUGGAGUCAUUUUUGGACAACUCUGACAACAGAUGUUCAAUAAGGUCUACAAAAACGGUAUUUCCGCAGCUCAUAACUAGGUGGCCAAGAGCAAUAAUUGUUCUUUUCCUCACUGCAAGCAACAGAGGAUUGAGCAUCA

Molecular target: T1, UNK ZnF1-3
Assay: nsRBNS (natural sequence RNA bind-n-seq); RBNS binding buffer (assumed for nsRBNS): 25 mM Tris pH 7.5, 150 mM KCl, 3 mM MgCl2, 0.01% Triton X-100, 500 ug/ml BSA, 20 U/ml SUPERase-In, 4 C; UNK is unkempt and MSI1 is Musashi-1; names of the RNAs are library labels; protein concentration not given here; high values mean tight binding

Question: B1 was tested. Which binding signal did it give?
Answer: 0.719 enrichment R

Question: B2 was tested. Which binding signal did it give?
Answer: 0.914 enrichment R

Question: For B3, which binding signal is on record?
Answer: 0.862 enrichment R

Question: With B4 as the binder, how does the binding signal read?
Answer: 1.01 enrichment R

Question: How did the binding signal turn out when B5 was run?
Answer: 0.575 enrichment R

Question: How did the binding signal turn out when B6 was run?
Answer: 1.2 enrichment R

Question: With B7 as the binder, how does the binding signal read?
Answer: 4.04 enrichment R

Question: How did the binding signal turn out when B8 was run?
Answer: 3.34 enrichment R

Question: B9 was tested. Which binding signal did it give?
Answer: 3.4 enrichment R

Question: B10 was tested. Which binding signal did it give?
Answer: 3.48 enrichment R

Question: With B11 as the binder, how does the binding signal read?
Answer: 4.17 enrichment R

Question: How did the binding signal turn out when B12 was run?
Answer: 3.45 enrichment R

Question: Which binding signal does the source give for B13 here?
Answer: 1.46 enrichment R

Question: With B14 as the binder, how does the binding signal read?
Answer: 0.704 enrichment R
